# Results reported in publication PMC7862700, “An all-to-all approach to the identification of sequence-specific readers for epigenetic DNA modifications on cytosine”.
# Tests used:
# Assay in all cases: DAPPL (digital affinity profiling via proximity ligation, sequencing); 10 mM Tris-HCl pH 7.5, 50 mM NaCl, 1 mM DTT, 4% glycerol, room temperature, 30 min; GST-TFs on glutathione beads, 16-mer random dsDNA library, 0.1% formaldehyde crosslink after washing; high values mean tight binding
# FLI1 = target: T1, FLI1 (Homo sapiens, UniProt Q01543 1-452); settings: protein: recombinant; tags: N-terminal GST; dsDNA, one strand shown
# T1 sequence: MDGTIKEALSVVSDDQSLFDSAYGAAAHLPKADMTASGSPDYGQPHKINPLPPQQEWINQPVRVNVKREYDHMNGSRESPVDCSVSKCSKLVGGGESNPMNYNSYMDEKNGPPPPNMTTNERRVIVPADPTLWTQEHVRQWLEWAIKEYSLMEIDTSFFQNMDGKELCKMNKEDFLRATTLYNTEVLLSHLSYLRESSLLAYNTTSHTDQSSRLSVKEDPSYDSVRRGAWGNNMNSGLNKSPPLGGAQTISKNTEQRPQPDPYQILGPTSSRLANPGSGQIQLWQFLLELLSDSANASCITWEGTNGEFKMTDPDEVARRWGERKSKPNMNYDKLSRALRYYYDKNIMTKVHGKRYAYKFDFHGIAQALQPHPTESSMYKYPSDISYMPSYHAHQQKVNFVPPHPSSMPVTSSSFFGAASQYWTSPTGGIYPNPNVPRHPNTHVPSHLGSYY
# Method in brief: (§1)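 Pools of DNA-barcoded human transcription factors, expressed in yeast as GST fusions on glutathione beads and combined with a tag-only sample, were incubated with 200 nmole of a 16-mer random double-stranded DNA library. Incubation took 30 min at room temperature in Tris/NaCl/DTT/glycerol buffer and was followed by washing, 0.1% formaldehyde crosslinking, proximity ligation (BsaI/T4 ligase, 1 h, 37 °C), PCR amplification and sequencing on an Illumina NextSeq500. Binding signal is the ratio of a hexamer's read frequency for a factor to its frequency for the tag-only sample.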
# ELK1 = target: T2, ELK1 (Homo sapiens, UniProt P19419 1-428); settings: protein: recombinant; tags: N-terminal GST; dsDNA, one strand shown
# T2 sequence: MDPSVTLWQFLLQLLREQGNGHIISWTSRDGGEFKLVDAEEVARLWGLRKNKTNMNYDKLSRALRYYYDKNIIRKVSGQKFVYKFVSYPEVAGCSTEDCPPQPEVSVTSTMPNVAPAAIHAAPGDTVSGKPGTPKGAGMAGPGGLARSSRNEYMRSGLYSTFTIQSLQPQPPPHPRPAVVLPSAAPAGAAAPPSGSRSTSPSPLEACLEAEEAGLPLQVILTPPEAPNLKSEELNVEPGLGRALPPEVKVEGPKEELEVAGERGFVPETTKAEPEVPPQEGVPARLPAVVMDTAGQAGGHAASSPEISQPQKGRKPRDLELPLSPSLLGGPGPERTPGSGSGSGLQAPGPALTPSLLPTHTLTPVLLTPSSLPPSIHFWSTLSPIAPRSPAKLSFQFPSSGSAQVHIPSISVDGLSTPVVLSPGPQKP
# Method in brief: as §1
# GABPA = target: T3, GABPA (Homo sapiens, UniProt Q06546 1-454); settings: protein: recombinant; tags: N-terminal GST; dsDNA, one strand shown
# T3 sequence: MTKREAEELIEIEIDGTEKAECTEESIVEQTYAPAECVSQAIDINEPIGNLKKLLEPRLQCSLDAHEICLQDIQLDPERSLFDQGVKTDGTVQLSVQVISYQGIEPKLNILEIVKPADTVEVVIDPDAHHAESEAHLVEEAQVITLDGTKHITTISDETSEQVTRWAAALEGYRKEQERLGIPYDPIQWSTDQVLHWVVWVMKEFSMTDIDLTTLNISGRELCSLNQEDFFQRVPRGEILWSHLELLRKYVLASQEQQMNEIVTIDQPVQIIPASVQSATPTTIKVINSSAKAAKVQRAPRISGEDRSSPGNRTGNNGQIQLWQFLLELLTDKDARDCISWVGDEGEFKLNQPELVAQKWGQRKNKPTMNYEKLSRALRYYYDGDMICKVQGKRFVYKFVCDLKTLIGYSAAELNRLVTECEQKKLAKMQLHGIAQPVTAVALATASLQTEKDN
# Method in brief: as §1
# ERG = target: T4, ERG (Homo sapiens, UniProt P11308 1-479); settings: protein: recombinant; tags: N-terminal GST; dsDNA, one strand shown
# T4 sequence: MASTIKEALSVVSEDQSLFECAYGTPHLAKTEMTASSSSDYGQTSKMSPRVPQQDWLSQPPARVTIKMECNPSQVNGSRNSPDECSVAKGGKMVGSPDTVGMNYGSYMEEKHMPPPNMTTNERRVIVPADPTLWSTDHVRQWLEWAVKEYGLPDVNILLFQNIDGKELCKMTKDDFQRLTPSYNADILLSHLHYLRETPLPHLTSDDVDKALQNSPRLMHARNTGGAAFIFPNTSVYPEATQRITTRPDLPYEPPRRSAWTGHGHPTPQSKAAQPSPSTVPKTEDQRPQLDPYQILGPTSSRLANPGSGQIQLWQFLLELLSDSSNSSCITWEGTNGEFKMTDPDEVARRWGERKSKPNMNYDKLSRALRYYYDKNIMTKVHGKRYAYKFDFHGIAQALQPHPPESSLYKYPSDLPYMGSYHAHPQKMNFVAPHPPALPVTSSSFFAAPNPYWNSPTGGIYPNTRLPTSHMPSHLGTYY
# Method in brief: as §1
# ELF1 = ELF1 (Homo sapiens, UniProt P32519 1-619); settings: protein: recombinant; tags: N-terminal GST; dsDNA, one strand shown
# Method in brief: as §1
# EHF = target: T5, EHF (Homo sapiens, UniProt Q9NZC4 1-300); settings: protein: recombinant; tags: N-terminal GST; dsDNA, one strand shown
# T5 sequence: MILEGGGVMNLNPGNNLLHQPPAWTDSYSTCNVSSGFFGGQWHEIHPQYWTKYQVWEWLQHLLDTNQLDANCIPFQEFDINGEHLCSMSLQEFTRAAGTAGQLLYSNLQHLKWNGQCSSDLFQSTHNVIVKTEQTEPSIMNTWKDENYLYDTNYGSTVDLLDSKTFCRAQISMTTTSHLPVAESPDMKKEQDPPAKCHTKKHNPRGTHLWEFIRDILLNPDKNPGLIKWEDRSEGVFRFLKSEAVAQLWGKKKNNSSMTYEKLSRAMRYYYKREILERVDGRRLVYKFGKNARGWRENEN
# Method in brief: as §1
# SPI1 = SPI1 (Homo sapiens, UniProt P17947 1-270); settings: protein: recombinant; tags: N-terminal GST; dsDNA, one strand shown
# Method in brief: as §1
# SPIB = SPIB (Homo sapiens, UniProt Q01892 1-262); settings: protein: recombinant; tags: N-terminal GST; dsDNA, one strand shown
# Method in brief: as §1
# ELK3 = target: T6, ELK3 (Homo sapiens, UniProt P41970 1-407); settings: protein: recombinant; tags: N-terminal GST; dsDNA, one strand shown
# T6 sequence: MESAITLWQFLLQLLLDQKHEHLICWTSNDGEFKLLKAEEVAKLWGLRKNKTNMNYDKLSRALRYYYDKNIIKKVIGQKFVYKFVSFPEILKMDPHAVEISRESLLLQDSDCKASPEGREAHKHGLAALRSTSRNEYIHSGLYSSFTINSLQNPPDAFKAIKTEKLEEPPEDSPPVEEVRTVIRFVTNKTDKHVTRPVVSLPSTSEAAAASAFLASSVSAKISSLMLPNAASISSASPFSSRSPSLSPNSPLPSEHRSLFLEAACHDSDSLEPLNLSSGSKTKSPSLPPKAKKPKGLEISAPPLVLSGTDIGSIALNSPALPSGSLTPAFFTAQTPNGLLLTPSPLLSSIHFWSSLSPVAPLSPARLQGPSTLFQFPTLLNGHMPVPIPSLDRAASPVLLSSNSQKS
# Method in brief: as §1
# FEV = target: T7, FEV (Homo sapiens, UniProt Q99581 1-238); settings: protein: recombinant; tags: N-terminal GST; dsDNA, one strand shown
# T7 sequence: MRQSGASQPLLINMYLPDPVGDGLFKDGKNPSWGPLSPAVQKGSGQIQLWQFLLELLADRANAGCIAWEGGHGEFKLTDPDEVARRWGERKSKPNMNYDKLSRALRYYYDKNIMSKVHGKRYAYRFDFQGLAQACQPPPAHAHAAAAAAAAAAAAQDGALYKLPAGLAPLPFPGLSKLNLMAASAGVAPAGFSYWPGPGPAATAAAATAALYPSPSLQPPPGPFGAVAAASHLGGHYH
# Method in brief: as §1
# ETV5 = ETV5 (Homo sapiens, UniProt P41161 1-510); settings: protein: recombinant; tags: N-terminal GST; dsDNA, one strand shown
# Method in brief: as §1
# HSF1 = HSF1 (Homo sapiens, UniProt Q00613 1-529); settings: protein: recombinant; tags: N-terminal GST; chain copies: 3; dsDNA, one strand shown
# Method in brief: as §1
# SPIC = target: T8, SPIC (Homo sapiens, UniProt Q8N5J4 1-248); settings: protein: recombinant; tags: N-terminal GST; dsDNA, one strand shown
# T8 sequence: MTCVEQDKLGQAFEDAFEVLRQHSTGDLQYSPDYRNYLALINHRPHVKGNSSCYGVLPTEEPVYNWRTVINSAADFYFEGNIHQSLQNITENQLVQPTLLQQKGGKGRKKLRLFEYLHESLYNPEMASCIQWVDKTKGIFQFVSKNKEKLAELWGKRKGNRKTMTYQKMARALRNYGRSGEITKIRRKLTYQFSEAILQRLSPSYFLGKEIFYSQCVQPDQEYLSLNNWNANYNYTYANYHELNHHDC
# Method in brief: as §1
# ELF4 = ELF4 (Homo sapiens, UniProt Q99607 1-663); settings: protein: recombinant; tags: N-terminal GST; dsDNA, one strand shown
# Method in brief: as §1
# ELK4 = target: T9, ELK4 (Homo sapiens, UniProt P28324-2 1-405); settings: protein: recombinant; tags: N-terminal GST; dsDNA, one strand shown
# T9 sequence: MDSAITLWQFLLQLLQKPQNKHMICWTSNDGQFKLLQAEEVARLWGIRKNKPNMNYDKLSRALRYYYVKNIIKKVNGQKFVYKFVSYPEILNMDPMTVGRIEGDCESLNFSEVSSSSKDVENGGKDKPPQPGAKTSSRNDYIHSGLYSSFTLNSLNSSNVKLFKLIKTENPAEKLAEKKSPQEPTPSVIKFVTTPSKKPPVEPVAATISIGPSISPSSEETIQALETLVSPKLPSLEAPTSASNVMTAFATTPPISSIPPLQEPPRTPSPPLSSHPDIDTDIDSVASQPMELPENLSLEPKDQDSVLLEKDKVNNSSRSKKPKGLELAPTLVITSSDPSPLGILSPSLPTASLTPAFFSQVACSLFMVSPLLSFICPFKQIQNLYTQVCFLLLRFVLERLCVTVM
# Method in brief: as §1
# ETV2 = target: T10, ETV2 (Homo sapiens, UniProt O00321 1-342); settings: protein: recombinant; tags: N-terminal GST; dsDNA, one strand shown
# T10 sequence: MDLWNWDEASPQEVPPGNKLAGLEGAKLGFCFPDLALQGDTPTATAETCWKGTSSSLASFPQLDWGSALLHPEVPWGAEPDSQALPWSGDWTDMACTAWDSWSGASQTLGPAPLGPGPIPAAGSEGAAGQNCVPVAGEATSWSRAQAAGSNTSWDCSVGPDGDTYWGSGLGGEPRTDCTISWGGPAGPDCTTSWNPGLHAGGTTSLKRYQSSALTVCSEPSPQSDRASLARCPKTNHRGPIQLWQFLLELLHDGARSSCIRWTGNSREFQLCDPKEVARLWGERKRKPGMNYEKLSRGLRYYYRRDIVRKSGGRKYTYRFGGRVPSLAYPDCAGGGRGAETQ
# Method in brief: as §1
# ELF3 = target: T11, ELF3 (Homo sapiens, UniProt P78545 1-371); settings: protein: recombinant; tags: N-terminal GST; dsDNA, one strand shown
# T11 sequence: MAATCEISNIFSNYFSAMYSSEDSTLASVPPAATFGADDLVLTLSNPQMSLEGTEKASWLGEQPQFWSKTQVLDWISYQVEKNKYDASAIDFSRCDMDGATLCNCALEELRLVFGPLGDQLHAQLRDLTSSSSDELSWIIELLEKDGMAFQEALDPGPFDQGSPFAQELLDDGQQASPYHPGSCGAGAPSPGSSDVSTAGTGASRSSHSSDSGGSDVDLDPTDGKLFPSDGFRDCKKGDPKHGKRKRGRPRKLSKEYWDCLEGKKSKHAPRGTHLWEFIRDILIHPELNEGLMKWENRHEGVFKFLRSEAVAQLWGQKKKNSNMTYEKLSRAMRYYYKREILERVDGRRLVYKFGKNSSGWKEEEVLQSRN
# Method in brief: as §1
# CRX = CRX (Homo sapiens, UniProt O43186 1-299); settings: protein: recombinant; tags: N-terminal GST; dsDNA, one strand shown
# Method in brief: as §1
# ETV1 = ETV1 (Homo sapiens, UniProt P50549 1-477); settings: protein: recombinant; tags: N-terminal GST; dsDNA, one strand shown
# Method in brief: as §1
# Sequence of ETV1 (P50549 whole entry): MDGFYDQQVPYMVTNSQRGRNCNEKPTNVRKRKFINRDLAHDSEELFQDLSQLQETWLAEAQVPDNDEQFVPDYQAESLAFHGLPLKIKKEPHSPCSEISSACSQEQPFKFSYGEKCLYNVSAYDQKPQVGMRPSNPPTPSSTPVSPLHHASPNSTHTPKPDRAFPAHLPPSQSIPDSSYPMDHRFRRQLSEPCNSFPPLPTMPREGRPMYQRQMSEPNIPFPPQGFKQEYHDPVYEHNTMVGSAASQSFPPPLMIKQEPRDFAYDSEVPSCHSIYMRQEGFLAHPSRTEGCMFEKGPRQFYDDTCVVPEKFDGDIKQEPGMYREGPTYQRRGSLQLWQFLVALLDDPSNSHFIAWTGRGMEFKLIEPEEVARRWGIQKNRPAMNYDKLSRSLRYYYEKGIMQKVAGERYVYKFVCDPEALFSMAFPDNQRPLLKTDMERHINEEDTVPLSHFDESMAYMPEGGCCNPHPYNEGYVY
# Sequence of ELF1 (P32519 whole entry): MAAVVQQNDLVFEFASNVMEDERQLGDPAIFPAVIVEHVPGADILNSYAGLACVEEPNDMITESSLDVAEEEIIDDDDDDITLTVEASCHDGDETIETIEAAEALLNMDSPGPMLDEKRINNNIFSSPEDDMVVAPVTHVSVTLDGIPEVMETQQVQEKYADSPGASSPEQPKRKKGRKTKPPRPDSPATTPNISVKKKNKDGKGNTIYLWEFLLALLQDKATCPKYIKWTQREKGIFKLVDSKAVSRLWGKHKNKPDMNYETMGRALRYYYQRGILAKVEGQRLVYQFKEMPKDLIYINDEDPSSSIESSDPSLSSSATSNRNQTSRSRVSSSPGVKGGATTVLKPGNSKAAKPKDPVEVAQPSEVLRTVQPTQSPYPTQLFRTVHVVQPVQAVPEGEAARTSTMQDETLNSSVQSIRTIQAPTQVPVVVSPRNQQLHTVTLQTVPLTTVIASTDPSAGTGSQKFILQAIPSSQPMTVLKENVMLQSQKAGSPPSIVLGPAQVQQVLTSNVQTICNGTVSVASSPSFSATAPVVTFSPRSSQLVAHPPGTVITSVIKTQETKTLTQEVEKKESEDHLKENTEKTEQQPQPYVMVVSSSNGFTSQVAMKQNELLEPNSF
# Sequence of ELF4 (Q99607 whole entry): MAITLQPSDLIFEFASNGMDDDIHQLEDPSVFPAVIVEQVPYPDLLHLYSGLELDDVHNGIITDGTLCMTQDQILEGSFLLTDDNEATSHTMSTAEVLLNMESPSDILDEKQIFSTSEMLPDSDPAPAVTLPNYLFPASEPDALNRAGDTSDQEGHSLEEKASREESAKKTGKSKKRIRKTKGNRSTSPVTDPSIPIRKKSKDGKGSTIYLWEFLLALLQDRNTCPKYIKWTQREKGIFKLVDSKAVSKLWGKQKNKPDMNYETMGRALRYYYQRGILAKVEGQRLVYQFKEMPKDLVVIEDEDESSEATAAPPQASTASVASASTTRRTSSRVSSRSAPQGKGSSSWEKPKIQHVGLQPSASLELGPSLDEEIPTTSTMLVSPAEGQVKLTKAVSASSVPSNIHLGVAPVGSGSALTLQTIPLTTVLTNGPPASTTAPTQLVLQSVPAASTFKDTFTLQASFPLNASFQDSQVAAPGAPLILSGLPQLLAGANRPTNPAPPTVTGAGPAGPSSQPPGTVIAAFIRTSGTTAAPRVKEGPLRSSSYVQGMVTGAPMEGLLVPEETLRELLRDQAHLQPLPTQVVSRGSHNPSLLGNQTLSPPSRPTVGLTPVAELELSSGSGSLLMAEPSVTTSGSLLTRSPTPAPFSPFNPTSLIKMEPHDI
# Sequence of CRX (O43186 whole entry): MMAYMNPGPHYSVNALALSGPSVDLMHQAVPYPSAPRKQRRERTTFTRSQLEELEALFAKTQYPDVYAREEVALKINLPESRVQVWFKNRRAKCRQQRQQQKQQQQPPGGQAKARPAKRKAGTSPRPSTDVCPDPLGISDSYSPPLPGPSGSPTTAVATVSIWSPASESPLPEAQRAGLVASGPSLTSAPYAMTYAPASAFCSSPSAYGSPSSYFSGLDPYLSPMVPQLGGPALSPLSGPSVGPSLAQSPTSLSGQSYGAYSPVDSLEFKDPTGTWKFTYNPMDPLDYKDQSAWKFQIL
# Sequence of ETV5 (P41161 whole entry): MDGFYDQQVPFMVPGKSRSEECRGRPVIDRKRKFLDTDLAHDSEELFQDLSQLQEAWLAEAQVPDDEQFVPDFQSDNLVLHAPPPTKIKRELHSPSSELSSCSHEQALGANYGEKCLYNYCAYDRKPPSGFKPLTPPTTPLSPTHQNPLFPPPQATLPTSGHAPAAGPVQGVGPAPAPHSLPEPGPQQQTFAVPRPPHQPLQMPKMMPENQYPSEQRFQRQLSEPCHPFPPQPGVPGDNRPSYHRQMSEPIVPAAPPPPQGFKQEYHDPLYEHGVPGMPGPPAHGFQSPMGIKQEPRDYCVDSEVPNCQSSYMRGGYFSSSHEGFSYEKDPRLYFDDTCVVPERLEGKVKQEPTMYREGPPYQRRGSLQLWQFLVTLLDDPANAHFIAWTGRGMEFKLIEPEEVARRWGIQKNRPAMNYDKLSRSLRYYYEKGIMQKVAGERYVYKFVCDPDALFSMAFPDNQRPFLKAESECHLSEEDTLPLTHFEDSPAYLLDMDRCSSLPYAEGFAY
# Sequence of HSF1 (Q00613 whole entry): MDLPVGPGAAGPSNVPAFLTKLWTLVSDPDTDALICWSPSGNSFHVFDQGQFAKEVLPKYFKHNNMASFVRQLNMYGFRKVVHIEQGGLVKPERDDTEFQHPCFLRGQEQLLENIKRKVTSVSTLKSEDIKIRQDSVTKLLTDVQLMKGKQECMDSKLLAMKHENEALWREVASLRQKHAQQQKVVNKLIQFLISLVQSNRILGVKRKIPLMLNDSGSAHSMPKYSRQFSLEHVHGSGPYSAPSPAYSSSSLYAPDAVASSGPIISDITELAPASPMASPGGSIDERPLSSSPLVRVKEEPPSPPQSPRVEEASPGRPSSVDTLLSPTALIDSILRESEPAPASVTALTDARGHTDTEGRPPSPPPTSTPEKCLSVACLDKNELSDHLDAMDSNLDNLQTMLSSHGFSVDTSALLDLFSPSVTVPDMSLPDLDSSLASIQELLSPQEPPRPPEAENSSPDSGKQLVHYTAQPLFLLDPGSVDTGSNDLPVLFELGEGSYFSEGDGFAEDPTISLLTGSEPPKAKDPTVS
# Sequence of SPIB (Q01892 whole entry): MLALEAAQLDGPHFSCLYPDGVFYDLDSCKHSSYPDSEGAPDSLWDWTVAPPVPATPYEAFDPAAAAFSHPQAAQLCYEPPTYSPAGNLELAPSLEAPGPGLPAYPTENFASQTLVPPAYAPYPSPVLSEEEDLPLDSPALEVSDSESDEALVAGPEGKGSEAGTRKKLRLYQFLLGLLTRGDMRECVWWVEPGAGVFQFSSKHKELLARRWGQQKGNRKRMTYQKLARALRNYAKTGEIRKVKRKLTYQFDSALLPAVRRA
sequence,measurement,setting,value
AACTCC,binding signal,FLI1,"1.47 fold enrichment (6-mer frequency, TF over GST control)"
same,binding signal,ELK1,"1.29 fold enrichment (6-mer frequency, TF over GST control)"
same,binding signal,GABPA,"1.39 fold enrichment (6-mer frequency, TF over GST control)"
same,binding signal,ERG,"1.32 fold enrichment (6-mer frequency, TF over GST control)"
same,binding signal,ELF1,"1.35 fold enrichment (6-mer frequency, TF over GST control)"
same,binding signal,EHF,"1.3 fold enrichment (6-mer frequency, TF over GST control)"
same,binding signal,SPI1,"1.34 fold enrichment (6-mer frequency, TF over GST control)"
same,binding signal,SPIB,"1.32 fold enrichment (6-mer frequency, TF over GST control)"
same,binding signal,ELK3,"1.38 fold enrichment (6-mer frequency, TF over GST control)"
same,binding signal,FEV,"1.32 fold enrichment (6-mer frequency, TF over GST control)"
same,binding signal,ETV5,"1.32 fold enrichment (6-mer frequency, TF over GST control)"
same,binding signal,HSF1,"1.23 fold enrichment (6-mer frequency, TF over GST control)"
same,binding signal,SPIC,"1.32 fold enrichment (6-mer frequency, TF over GST control)"
same,binding signal,ELF4,"1.3 fold enrichment (6-mer frequency, TF over GST control)"
same,binding signal,ELK4,"1.13 fold enrichment (6-mer frequency, TF over GST control)"
same,binding signal,ETV2,"1.23 fold enrichment (6-mer frequency, TF over GST control)"
same,binding signal,ELF3,"1.13 fold enrichment (6-mer frequency, TF over GST control)"
same,binding signal,CRX,"1.19 fold enrichment (6-mer frequency, TF over GST control)"
same,binding signal,ETV1,"1.26 fold enrichment (6-mer frequency, TF over GST control)"
